Screening data deposited in PubChem BioAssay by Broad Institute.
In the library only some 3.2% were active in any assay of this set; here they are far more common.
Ecoli rRNA inh – reduced GFP signal of wild-type E. coli, primary screen, bacterial rRNA inhibitor project, GFP/RFP fluorescence, OD600, single point; E. coli WT GFP vs humanized-ribosome RFP mutants, 24 h; stronger effect = lower value; DMSO median 0, no signal -100; GFP signal change (wild-type ribosome), % (concentration not given with the values); actives 1.6% (n = 350,000);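 active means significant combined selectivity score with lowered wild-type GFP, culture density cut under 30%, mutant RFP and density less affected; inactive means any of these conditions unmet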
GSIS activator – GLuc luminescence reporter in INS-1E cells, primary screen for activators of glucose-dependent secretion of insulin; INS-1E GLuc reporter insulin secretion, 2-3 h; activation, % at 16.6 µM; actives 0.61% (n = 370,000);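 active means lowest replicate activation of at least 40%, so every replicate reaches that level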;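 further: 0% = median of neutral control wells and 100% = median of IBMX positive control wells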
CaV13 ICDI inh – Primary screen for inhibitors of IQ motif and Ca2+-dependent inactivation inhibitor domain binding in CACNA1D, Förster resonance energy transfer in living cells, …; inhibition, % at 12.3 µM; actives 0.098% (n = 340,000); HEK cells, CFP/YFP FRET ICDI-IQ, plate reader, 10 min; percent FRET-ratio fall versus neutral wells;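 active means mean replicate inhibition of at least 30% and at least 1% of replicates passing that level; inconclusive means only one of the two criteria is met; inactive means neither criterion is met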;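 further: 0% = median of the neutral control wells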
ERAP1 inh – human ERAP1 aminopeptidase inhibitors, primary screen, biochemical, single point, plate reader | Endoplasmic reticulum aminopeptidase 1 (Homo sapiens), Q9NZ08 | AID 652197, 2013 | recombinant ERAP1, Leu-AMC fluorescence, 60 min | actives 0.15% (n = 340,000) | inhibition, % at 10.7 µM;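 active means mean replicate inhibition of at least 30%, or all replicates individually reaching that 30% level; inactive means mean below 30% and not every replicate reaching it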;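 further: 0% = neutral control wells and 100% = L-leucinethiol positive control wells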
Target sequence (Q9NZ08 whole entry, looked up): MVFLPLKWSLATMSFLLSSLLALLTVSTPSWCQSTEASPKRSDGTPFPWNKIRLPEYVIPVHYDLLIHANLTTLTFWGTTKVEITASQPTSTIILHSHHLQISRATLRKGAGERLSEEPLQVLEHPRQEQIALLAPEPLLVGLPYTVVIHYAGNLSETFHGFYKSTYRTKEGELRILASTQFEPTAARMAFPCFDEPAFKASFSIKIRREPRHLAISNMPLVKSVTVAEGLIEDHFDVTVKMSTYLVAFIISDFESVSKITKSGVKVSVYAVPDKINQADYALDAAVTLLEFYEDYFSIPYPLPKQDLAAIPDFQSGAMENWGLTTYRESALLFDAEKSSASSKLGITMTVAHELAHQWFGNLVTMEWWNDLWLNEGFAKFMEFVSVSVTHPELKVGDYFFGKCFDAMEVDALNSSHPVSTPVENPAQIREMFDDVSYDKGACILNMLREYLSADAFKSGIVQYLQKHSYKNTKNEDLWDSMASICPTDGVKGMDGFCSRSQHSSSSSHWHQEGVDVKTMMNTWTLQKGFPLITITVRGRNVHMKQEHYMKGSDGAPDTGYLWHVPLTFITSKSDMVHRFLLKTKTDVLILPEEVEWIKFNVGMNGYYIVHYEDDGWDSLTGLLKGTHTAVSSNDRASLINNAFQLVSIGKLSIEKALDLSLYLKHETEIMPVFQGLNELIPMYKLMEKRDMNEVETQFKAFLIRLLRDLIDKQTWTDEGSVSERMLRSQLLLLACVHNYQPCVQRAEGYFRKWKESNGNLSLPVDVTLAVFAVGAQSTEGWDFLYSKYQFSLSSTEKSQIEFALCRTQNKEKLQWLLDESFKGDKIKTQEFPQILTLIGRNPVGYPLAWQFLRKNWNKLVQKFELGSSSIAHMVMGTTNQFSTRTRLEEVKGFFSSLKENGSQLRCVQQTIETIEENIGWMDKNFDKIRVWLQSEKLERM
DENV2 CPE – inhibitors of DENV2 cytopathic effect, primary screen, cell-based, plate reader, single concentration; DENV2-infected cells, cytopathic effect rescue; CPE inhibition, % at 9.99 µM; actives 1.7% (n = 350,000); in the data active means CPE inhibition above about 20%, passing the limit was not always enough; inconclusive means no clear call, values can overlap the other calls; tested in BHK-21 cells;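 further: 0% = median of neutral control wells and 100% = median of positive control wells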
PGC1a acetyl inh – inhibitors of PGC1a acetylation signal, primary screen, cell-based, U2OS, AlphaScreen, inhibitor mode; inhibition, % at 15.6 µM; AlphaScreen anti-acetyl-lysine; with virally co-expressed GCN5 acetyltransferase; AID 651687, 2012; actives 0.17% (n = 350,000);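 active means every replicate shows inhibition of at least 40%; inconclusive means mean inhibition at least 40% but some replicate below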;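 further: 0% = neutral control wells and 100% = positive control wells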
* = called active by the depositor; ? = inconclusive; / = no result given; ! = not active in a repeat.

SMILES	Ecoli rRNA inh	GSIS activator	CaV13 ICDI inh	ERAP1 inh	DENV2 CPE	PGC1a acetyl inh
CCOc1ccc(C(=O)N/N=C(\c2ccccc2)c2ccccn2)cc1	/	/	/	/	/	80*
Nc1ccccc1Oc1ncc(C(F)(F)F)cc1Cl	6	1	-9	5	/	46*
CCC/C(C#CCCN1C(=O)c2ccccc2C1=O)=C1/c2ccccc2C(=O)N1c1ccccc1	-4	18	-7	0	79*	-11
COc1ccc(S(=O)(=O)N(C)C[C@H]2Oc3c(NC(=O)c4ccc(-c5nccs5)cc4)cccc3C(=O)N([C@@H](C)CO)C[C@H]2C)cc1	-1	-14	/	-1	-5	-4
CC(=O)NC[C@@H]1[C@@H](c2ccc(-c3ccccc3)cc2)[C@H](CO)N1C(=O)C1CCC1	-4	2	/	-2	6	-4
CC1CCc2c(sc(NC(=O)CSc3ncn[nH]3)c2C#N)C1 (stereo unspecified)	-19*	13	-6	2	4	-8
CN1c2ccc(-c3ccccc3F)cc2[C@H]2[C@H](CCN2C(=O)NC2CCCCC2)[C@H]1CO	-11	-19	/	-3	-10	8
CN(Cc1ccccc1)C(=S)NC(=O)c1ccc(-c2ccccc2)cc1	/	40*	-6	/	/	3
CO[C@@H]1CN(C)C(=O)c2cc(NC(=O)c3ccccc3)ccc2OC[C@H](C)NC[C@H]1C	2	8	/	3	14	1
O=c1cc(Cl)[nH]c(=O)n1Cc1ccccc1	-2	48*	-17	1	-6	13
CC(C)c1nc2sc3c(NCc4ccco4)ncnc3c2c2c1COC(C)(C)C2	/	/	-6	/	/	59*
COc1ccccc1-c1ccc2n(c1=O)C[C@@H]1[C@@H](CO)[C@H](C(=O)NCc3ccccc3F)N[C@H]21	0	4	/	0	1	/
O=C(CSc1nc2ccccc2c(=O)n1Cc1ccco1)NCc1ccccc1	/	/	-5	/	/	7
COc1ccc(C2Nc3cccc4cccc(c34)N2)cc1Br	9	2	-4	2	5	9
CCSc1nc2cc(OC)c(OC)cc2c(=O)n1CC	/	69*	-5	/	/	6
Cc1ccccc1Nc1nc(N)nc(-c2oc3ccccc3c2C)n1	-36*	5	-4	0	69*	6
COCC(=O)Nc1cc(Cl)ccc1C	12	-4	-5	5	/	/
CCCC(=O)N1CC2(C1)CN(C(=O)C1CCCC1)[C@H](CO)c1[nH]c3cc(OC)ccc3c12	0	-11	/	/	/	/
CN(C[C@H]1N[C@@H](CO)[C@@H]1c1ccc(C2=CCCC2)cc1)C(=O)c1cccc(F)c1	-7	9	/	-6	-9	76*
Cc1ccc2c(c1)N(C(C)C(=O)NCc1cccs1)C(=O)CO2 (stereo unspecified)	9	51*	-16	/	-3	1
CC1CC(C)(C)NC(=S)N1CCCC(=O)Nc1ccc(Br)cc1 (stereo unspecified)	-37*	-13	5	0	-1	-9
Cc1ccc(S(=O)(=O)CCC(=O)NCc2ccccc2)cc1	2	15	-5	0	22*	/
CN(C)S(=O)(=O)c1cc(NC(=O)CN2CCc3ccccc32)ccc1Cl	6	-4	-6	6	5	75*
COC(=O)[C@@H]1[C@@H](CO)[C@@H]2Cn3c(ccc(-c4cccnc4)c3=O)[C@@H]2N1Cc1cccc(F)c1	-4	2	/	2	0	/
CCCC#Cc1cnc2c(c1)C(=O)N([C@H](C)CO)C[C@H](C)[C@@H](CN(C)C(=O)c1cccc(F)c1)O2	0	-27	/	-1	12	1
SMILES	Ecoli rRNA inh	GSIS activator	CaV13 ICDI inh	ERAP1 inh	DENV2 CPE	PGC1a acetyl inh
c1ccc(C(c2ccccc2)c2nc(-c3cccnc3)no2)cc1	-39*	-6	-8	1	-8	-11
O=C(CSc1nc2ccccc2c(=O)n1-c1ccccc1F)NC1CC1	-14	/	-17	-6	22*	/
CCOC(=O)c1sc2nc(N3CCOCC3)c3c(c2c1N)CC(C)(C)N(C)C3	/	/	-6	/	/	4
O=C(Nc1ccccc1)c1ccc(-c2ccc([N+](=O)[O-])cc2)o1	-11	23	-8	0	4	/
COC(=O)c1cc(NC(=O)CN(c2ccccc2OC)S(=O)(=O)c2ccccc2)ccc1Cl	-21*	4	/	2	/	/
O=C(C[C@@H]1CC[C@H](NC(=O)Nc2ccc(C(F)(F)F)cc2)[C@@H](CO)O1)NCCN1CCCC1	0	7	/	2	1	-7
C[C@@H]1CN([C@H](C)CO)C(=O)Cc2cc(NC(=O)Cc3cn(C)c4ccccc34)ccc2O[C@@H]1CN(C)S(C)(=O)=O	5	1	/	3	-3	4
CCOC(=O)c1ccc(NC(=O)C2CC3CCC2C3)cc1 (stereo unspecified)	-34	/	-5	-1	11	-15
COCC#Cc1ccc2c(c1)O[C@@H](CN(C)S(=O)(=O)c1ccc(F)cc1)[C@H](C)CN([C@H](C)CO)S2(=O)=O	-1	-29	/	2	-4	-4
O=C(c1ccc(F)cc1)N1CC(=O)N2[C@H](C1)[C@H](c1ccc(-c3ccccc3F)cc1)[C@@H]2CO	5	-9	/	0	26*	-2
C[C@H]1CN([C@@H](C)CO)S(=O)(=O)c2ccc(-c3cccnc3)cc2O[C@@H]1CN(C)C(=O)NC1CCCC1	-5	-4	/	0	3	-10
O=C(NNc1c2ccccc2nc2ccccc12)C(O)c1ccccc1 (stereo unspecified)	-27*	-27	-1	-8	-2	5
